From the supplement of paper PMC7380943
Counter-ions that a name gives are not always drawn. ± gives the standard deviation of the averaged measurements.

Columns and labels:
[1] = test system: CLZ3 (HCA2 human fibroblast dual HR-NHEJ reporter); experiment: NHEJ repair efficiency (GFP+ cells) relative to control (log10 fold); higher = more non-homologous end joining; settings: 5 µM; doxycycline 0.5 ug/mL
[2] = test system: CLZ3 (HCA2 human fibroblast dual HR-NHEJ reporter); experiment: HR repair efficiency (tdTomato+ cells) relative to control (log10 fold); higher = more homologous recombination; settings: 5 µM; doxycycline 0.5 ug/mL
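For HR repair efficiency (tdTomato+ cells) relative to control in this document: compound given one day before doxycycline, which switches on I-SceI endonuclease expression to create double-strand breaks within the integrated reporter.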
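For NHEJ repair efficiency (GFP+ cells) relative to control in this document: compound given one day ahead of doxycycline, which switches on I-SceI endonuclease to cut the chromosomally integrated reporter and create DSBs.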

Compound | NHEJ repair efficiency (log10) [1] | HR repair efficiency (log10) [2]
CC(C)=CCCC(C)(O)C1CCC2(C)C1C(O)CC1C3(C)CCC(O)C(C)(C)C3C(OC3OC(CO)C(O)C(O)C3O)CC12C (stereo unspecified) [R-Ginsenoside Rh1] | -0.0562 | 0.0565
C=C[C@@H]1C2=CCOC(=O)C2=CO[C@H]1O[C@@H]1O[C@H](CO)[C@@H](O)[C@H](O)[C@H]1O [Gentiopicrin] | -0.0046 | 0.0966
CC[C@H]1CN2CC[C@]3(C(=O)Nc4ccccc43)[C@@H]2C[C@@H]1/C(=C\OC)C(=O)OC [Rhynchophylline] | -0.15 | -0.0611
O=C1C[C@@H]2OCC=C3CN4CC[C@]56c7ccccc7N1[C@H]5[C@H]2[C@H]3C[C@H]46 [Strychnine] | 0.104 | -0.0183
C[C@H]1CC[C@@H]2N(C1)C[C@H]1[C@@H]3C[C@H]4[C@@H](C[C@H](O)[C@H]5C[C@@H](O)CC[C@@]54C)[C@@H]3CC[C@@H]1[C@]2(C)O [Peimine] | -0.07 | -0.0412
O=C/C=C/c1ccccc1 [Cinnamaldehyde] | 0.0683 | -0.0835
COc1cccc2c1cc([N+](=O)[O-])c1c(C(=O)O)cc3c(c12)OCO3 [Aristolochic acid A] | 0.203 | 0.0578
C=C(C)C1CC=C(C=O)CC1 (stereo unspecified) [Perillaldehyde] | 0.0128 | -0.104
COC(=O)C1=CCCN(C)C1 [Arecoline] | 0.0763 | 0.183
CCN1C[C@]2(COC)CC[C@H](OC)[C@]34C1[C@H](C[C@H]23)[C@@]1(O)C[C@H](OC)[C@H]2C[C@@H]4[C@@H]1[C@H]2O [Talatisamine] | 0.0604 | 0.0585
CC(=O)OC[C@]12[C@H](OC(C)=O)[C@H](OC(C)=O)[C@@H]3[C@@H](OC(C)=O)[C@@]14O[C@@]3(C)COC(=O)c1cccnc1CCC(C)C(=O)O[C@@H]([C@H](OC(=O)c1ccccc1)[C@@H]2OC(C)=O)[C@]4(C)O (stereo partly specified) [Wilforine] | -0.122 | 0.027
COC[C@@]12CC[C@H](OC)[C@]34C([C@H]([C@H](OC)[C@H]13)[C@]1(O)[C@H]3[C@@H](OC(=O)c5ccccc5)[C@](O)(C[C@H]34)[C@@H](OC)[C@@H]1O)N(C)C2 [Benzoylhypaconine] | -0.013 | 0.00783
CCN1CC2(COC)CCC(O)C34C5CC6C(OC)CC(O)(C5C6O)C(C(OC)C23)C14 (stereo unspecified) [Bullatine B] | -0.0469 | 0.0659
O=c1ccc2ccc3occc3c2o1 [Isopsoralen] | -0.0427 | -0.0598
CC(C)(C)[C@]1(O)CC2OC(=O)CC23C(=O)OC2OC(=O)[C@H](O)C231 (stereo partly specified) [Bilobalide] | 0.0452 | 0.0541
CN1[C@@H]2C[C@@H](OC(=O)[C@H](CO)c3ccccc3)C[C@H]1[C@@H]1O[C@@H]12 [Scopolamine Hydrobromide] | 0.039 | -0.0275
COc1cc(C(=O)OC2C3C=COC(OC4OC(CO)C(O)C(O)C4O)C3C3(CO)OC23)ccc1O (stereo unspecified) [Amphicoside Ii] | 0.0243 | -0.0261
N#C[C@H](O[C@@H]1O[C@H](CO[C@@H]2O[C@H](CO)[C@@H](O)[C@H](O)[C@H]2O)[C@@H](O)[C@H](O)[C@H]1O)c1ccccc1 [Amygdalin] | -0.0091 | 0.107
CN[C@@H](Cc1c[nH]c2ccccc12)C(=O)O [Abrine] | -0.159 | -0.21
CNCC(O)c1ccc(O)cc1 (stereo unspecified) [Synephrine] | 0.0915 | 0.108
O=c1cccc2n1C[C@@H]1CNC[C@H]2C1 [Cytisine] | 0.00702 | 0.264
CCN1C[C@]2(COC)[C@H](O)C[C@H](OC)[C@]34C1[C@H]([C@H](OC)[C@H]23)[C@@]1(OC(C)=O)C[C@H](OC)[C@@]2(O)C[C@@H]4[C@@H]1[C@H]2OC(=O)c1ccc(OC)cc1 [Yunaconitine] | -0.0536 | -0.204
CC[C@H]1CN2CC[C@@]3(C(=O)Nc4ccccc43)[C@@H]2C[C@@H]1/C(=C\OC)C(=O)OC [Isorhynchophylline] | -0.108 | -0.0739
N#CCc1ccc2c(c1)OCO2 [Homopiperonylonitrile] | 0.103 | 0.127
COc1cc(C2OCC3C(c4cc(OC)c(O[C@@H]5O[C@H](CO)[C@@H](O)[C@H](O)[C@H]5O)c(OC)c4)OCC23)cc(OC)c1O[C@H]1O[C@@H](CO)[C@H](O)[C@@H](O)[C@@H]1O (stereo partly specified) [Eleutheroside E] | 0.119 | -0.0597
C=C[C@@H](O)C#CC#C[C@@H](O)/C=C\CCCCCCC [Falcarindiol] | -0.109 | -0.13
COc1cc([C@H]2OC[C@H]3[C@H]2CO[C@@H]3c2cc(OC)c(O[C@@H]3O[C@H](CO)[C@@H](O)[C@H](O)[C@H]3O)c(OC)c2)cc(OC)c1O[C@@H]1O[C@H](CO)[C@@H](O)[C@H](O)[C@H]1O [Eleutheroside D] | 0.0455 | -0.0848

Compound | NHEJ repair efficiency (log10) [1] | HR repair efficiency (log10) [2]
C/C1=C\C2C(CCC3(CO3)C(O)C3C(O)C(C)CC3(O)C1=O)C2(C)C (stereo unspecified) [6,17-Epoxylathyrol] | -0.129 | 0.0115
CC(C)=CCC[C@](C)(O)[C@H]1CC[C@]2(C)[C@@H]1[C@H](O)C[C@@H]1[C@@]3(C)CC[C@H](O)C(C)(C)[C@@H]3[C@@H](O[C@@H]3O[C@H](CO)[C@@H](O)[C@H](O)[C@H]3O)C[C@]12C [Ginsenoside Rh1] | -0.0663 | 0.25
O=c1ccc2cc3ccoc3c(O)c2o1 [Xanthotoxol] | 0.0631 | -0.0752
CCN1C[C@]2(COC)[C@H](O)C[C@H](OC)[C@]34C1[C@H]([C@H](OC)[C@H]23)[C@@]1(OC(C)=O)C[C@H](OC)[C@@H]2C[C@@H]4[C@@H]1[C@H]2OC(=O)c1ccccc1 [13-Dehydroxyindaconintine] | 0.0298 | -0.0247
COc1ccc2c(c1OC)CN1CCc3cc4c(cc3C1C2)OCO4 (stereo unspecified) [Tetrahydroberberine] | -0.000562 | 0.103
CCN1C[C@]2(COC)[C@H](O)C[C@H](OC)[C@]34C1[C@H]([C@H](OC)[C@H]23)[C@@]1(OC(C)=O)C[C@H](OC)[C@@]2(O)C[C@@H]4[C@@H]1[C@H]2OC(=O)c1ccccc1 [Indaconitine] | 0.0186 | 0.112
COc1cc2c(cc1OC)[C@@]13CCN4CC5=CCO[C@H]6CC(=O)N2[C@H]1[C@H]6[C@H]5C[C@H]43 [Brucine] | -0.228 | -0.24
CCN1C[C@]2(COC)CC[C@H](OC)[C@]34C1[C@H]([C@H](OC)[C@H]23)[C@@]1(OC(C)=O)C[C@H](OC)[C@@]2(O)C[C@@H]4[C@@H]1[C@H]2OC(=O)c1ccc(OC)cc1 [Crassicauline A] | 0.00451 | 0.0792
CC(C)c1cc2c(c(O)c1O)[C@@]1(C(=O)O)CCCC(C)(C)[C@@H]1CC2 [Carnosic acid] | 0.106 | 0.167
c1cc2c(cc1[C@H]1OC[C@H]3[C@@H]1CO[C@@H]3c1ccc3c(c1)OCO3)OCO2 [Sesamin] | 0.0857 | 0.185
CC(C)=CCOc1c2occc2cc2ccc(=O)oc12 [Imperatorin] | 0.0993 ± 0.22 | 0.135 ± 0.28
CCN1C[C@]2(COC)[C@H](O)C[C@H](OC)[C@]34C1[C@H]([C@H](OC)[C@H]23)[C@]1(O)[C@H]2[C@@H](O)[C@](O)(C[C@H]24)[C@@H](OC)[C@@H]1O [Aconine] | -0.104 | 0.0705
CC(C)c1ccc2c(c1O)CC[C@H]1C3=C(CC[C@]21C)C(=O)OC3 [Triptophenolide] | -0.142 ± 0.096 | -0.108 ± 0.2
CCN1C[C@]2(C)CC[C@H](OC)[C@@]34C1[C@]1(OCO[C@@]15C[C@H](OC)[C@H]1C[C@]3(O)[C@@H]5[C@H]1OC)[C@@H](OC(C)=O)[C@H]24 [Deltaline] | -0.125 | -0.263
C=C[C@H]1[C@H](O[C@@H]2O[C@H](CO)[C@@H](O)[C@H](O)[C@H]2O)OC=C2C(=O)OCC[C@H]21 [Sweroside] | 0.0688 | 0.0254
CN(C)CCc1ccc(O)cc1 [Hordenine] | -0.0244 | 0.111
CCC1=C[C@H]2CN3CCc4c([nH]c5ccccc45)[C@](C(=O)OC)(C2)[C@H]13 [Catharanthine] | 0.00477 | 0.0298
C=CCSSCC=C [Garlicin] | -0.0895 | -0.0428
COc1cc2occc2c2oc(=O)ccc12 [Isobergapten] | -0.0955 | -0.063
COC(=O)C1=CCCN(C)C1 [Arecoline Hydrobromide] | 0.0326 | 0.0648
CCN1C[C@]2(COC)CC[C@H](O)[C@]34C1[C@@](O)([C@@H](OC)[C@H]23)[C@@]1(O)C[C@H](OC)[C@H]2C[C@@H]4[C@@H]1[C@H]2OC [Delsoline] | -0.0325 | 0.0487
C[C@H]1C(=O)O[C@@H]2CCN3CC=C(COC(=O)[C@](C)(O)[C@]1(C)O)[C@H]23 [Monocrotaline] | -0.0165 | 0.0383
CC(=O)[C@]1(O)CC[C@@]2(O)[C@]1(C)[C@H](OC(=O)/C=C(\C)C(C)C)C[C@@H]1[C@@]3(C)CC[C@H](O)CC3=CC[C@]12O [Caudatin] | -0.0815 | -0.0376
COC[C@]12CN(C)C3[C@@H]4[C@H](OC)[C@H]1[C@@]3([C@@H](OC)C[C@H]2O)[C@@H]1C[C@@]2(O)[C@H](OC(=O)c3ccccc3)[C@@H]1[C@]4(O)[C@@H](O)[C@@H]2OC [Benzoylmesaconine] | -0.0412 | -0.144
CC(C)=CCC[C@@](C)(O)[C@H]1CC[C@]2(C)[C@@H]1[C@H](O)C[C@@H]1[C@@]3(C)CC[C@H](O[C@@H]4O[C@H](CO)[C@@H](O)[C@H](O)[C@H]4O)C(C)(C)[C@@H]3CC[C@]12C [R-Ginsenoside Rh2] | -0.0662 | -0.111
Oc1cc(O)cc(/C=C/c2ccc(O)cc2O)c1 [Oxy-Resveratrol] | 0.00144 | -0.164
